# Experimental data taken from ChEMBL document CHEMBL2218924, “A broad activity screen in support of a chemogenomic map for kinase signalling research and drug discovery” (Biochem J, 2013).
# How the values were obtained:
# [1] = target: Serine/threonine-protein kinase PAK 6 (Homo sapiens) (UniProt Q9NQU5); conditions: at 10 µM
# [2] = target: PAS domain-containing serine/threonine-protein kinase (Homo sapiens) (UniProt Q96RG2); conditions: at 10 µM
# [3] = target: Activated CDC42 kinase 1 (Homo sapiens) (UniProt Q07912); conditions: at 1 µM
# Activated CDC42 kinase 1 (Homo sapiens), sequence (Q07912 whole entry, looked up): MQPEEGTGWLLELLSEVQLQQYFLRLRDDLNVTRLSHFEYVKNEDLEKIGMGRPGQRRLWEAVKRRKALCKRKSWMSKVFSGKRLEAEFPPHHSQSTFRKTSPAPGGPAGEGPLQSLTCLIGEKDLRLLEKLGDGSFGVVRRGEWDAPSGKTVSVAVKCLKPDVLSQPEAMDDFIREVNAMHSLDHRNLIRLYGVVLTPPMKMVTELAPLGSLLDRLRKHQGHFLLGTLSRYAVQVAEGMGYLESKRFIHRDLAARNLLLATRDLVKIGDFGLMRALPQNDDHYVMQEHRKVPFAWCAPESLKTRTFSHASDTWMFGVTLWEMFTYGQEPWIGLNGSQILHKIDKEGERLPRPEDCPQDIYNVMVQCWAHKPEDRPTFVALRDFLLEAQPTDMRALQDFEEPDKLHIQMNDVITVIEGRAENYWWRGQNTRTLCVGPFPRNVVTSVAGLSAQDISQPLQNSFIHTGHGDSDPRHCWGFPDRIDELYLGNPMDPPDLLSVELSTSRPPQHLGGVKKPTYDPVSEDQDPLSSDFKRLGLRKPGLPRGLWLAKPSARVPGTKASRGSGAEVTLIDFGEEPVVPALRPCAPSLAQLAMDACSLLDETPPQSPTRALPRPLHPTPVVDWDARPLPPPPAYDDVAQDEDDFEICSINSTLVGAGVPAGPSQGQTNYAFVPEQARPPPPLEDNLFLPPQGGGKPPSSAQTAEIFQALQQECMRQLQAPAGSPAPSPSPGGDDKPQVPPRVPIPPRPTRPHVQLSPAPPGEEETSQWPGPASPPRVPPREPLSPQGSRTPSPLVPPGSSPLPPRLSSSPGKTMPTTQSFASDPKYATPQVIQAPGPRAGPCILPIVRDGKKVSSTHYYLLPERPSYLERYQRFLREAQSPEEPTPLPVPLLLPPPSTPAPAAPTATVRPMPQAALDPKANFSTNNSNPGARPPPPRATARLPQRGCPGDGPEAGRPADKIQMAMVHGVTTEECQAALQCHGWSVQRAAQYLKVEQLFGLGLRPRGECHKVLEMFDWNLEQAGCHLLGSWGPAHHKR
# [4] = target: Activated CDC42 kinase 1 (Homo sapiens) (UniProt Q07912); conditions: at 10 µM
# [5] = target: ALK tyrosine kinase receptor (Homo sapiens) (UniProt Q9UM73); conditions: at 1 µM
# [6] = target: ALK tyrosine kinase receptor (Homo sapiens) (UniProt Q9UM73); conditions: at 10 µM
# [7] = target: T1, AMP-activated protein kinase, AMPK (Homo sapiens) (UniProt P54646+O43741+P54619+Q9UGJ0+Q9Y478+Q13131+Q9UGI9); conditions: at 10 µM
# [8] = target: T2, NUAK family SNF1-like kinase 1 (Homo sapiens) (UniProt O60285); conditions: at 10 µM
# T2 sequence (whole entry): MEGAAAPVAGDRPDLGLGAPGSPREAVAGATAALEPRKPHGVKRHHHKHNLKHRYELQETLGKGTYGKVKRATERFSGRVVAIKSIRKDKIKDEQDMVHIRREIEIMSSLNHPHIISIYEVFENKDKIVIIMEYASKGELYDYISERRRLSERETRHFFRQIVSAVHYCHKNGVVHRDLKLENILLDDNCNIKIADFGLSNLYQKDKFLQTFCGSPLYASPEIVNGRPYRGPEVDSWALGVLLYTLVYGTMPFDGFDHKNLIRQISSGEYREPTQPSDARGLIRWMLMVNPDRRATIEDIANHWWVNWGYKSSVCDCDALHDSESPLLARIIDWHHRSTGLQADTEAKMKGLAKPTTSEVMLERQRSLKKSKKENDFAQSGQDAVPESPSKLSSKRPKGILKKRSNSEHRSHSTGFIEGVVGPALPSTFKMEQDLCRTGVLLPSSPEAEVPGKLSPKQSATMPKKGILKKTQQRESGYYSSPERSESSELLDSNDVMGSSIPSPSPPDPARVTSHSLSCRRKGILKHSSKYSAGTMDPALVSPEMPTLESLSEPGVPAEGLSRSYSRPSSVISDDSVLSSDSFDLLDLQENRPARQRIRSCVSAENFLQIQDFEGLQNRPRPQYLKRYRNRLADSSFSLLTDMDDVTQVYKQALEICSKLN
# [9] = target: Serine/threonine-protein kinase PAK 4 (Homo sapiens) (UniProt O96013); conditions: at 10 µM
# Serine/threonine-protein kinase PAK 4 (Homo sapiens), sequence (O96013 whole entry, looked up): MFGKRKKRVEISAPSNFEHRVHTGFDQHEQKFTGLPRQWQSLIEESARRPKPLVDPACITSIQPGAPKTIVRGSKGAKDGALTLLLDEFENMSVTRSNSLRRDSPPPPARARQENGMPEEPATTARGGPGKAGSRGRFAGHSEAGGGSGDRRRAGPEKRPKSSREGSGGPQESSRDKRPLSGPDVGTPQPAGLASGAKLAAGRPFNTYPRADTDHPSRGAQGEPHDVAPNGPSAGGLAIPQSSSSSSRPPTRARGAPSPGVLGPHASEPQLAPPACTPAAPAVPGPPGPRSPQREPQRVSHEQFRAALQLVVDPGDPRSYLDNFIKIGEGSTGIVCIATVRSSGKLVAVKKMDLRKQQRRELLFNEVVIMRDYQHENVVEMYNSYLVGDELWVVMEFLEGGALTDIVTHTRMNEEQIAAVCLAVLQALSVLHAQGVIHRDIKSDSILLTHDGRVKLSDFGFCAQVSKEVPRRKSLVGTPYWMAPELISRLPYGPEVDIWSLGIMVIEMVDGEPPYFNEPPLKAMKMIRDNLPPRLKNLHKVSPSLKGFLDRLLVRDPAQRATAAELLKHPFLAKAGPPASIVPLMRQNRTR
# [10] = target: T3, Activin receptor type-1B (Homo sapiens) (UniProt P36896); conditions: at 1 µM
# T3 sequence (whole entry): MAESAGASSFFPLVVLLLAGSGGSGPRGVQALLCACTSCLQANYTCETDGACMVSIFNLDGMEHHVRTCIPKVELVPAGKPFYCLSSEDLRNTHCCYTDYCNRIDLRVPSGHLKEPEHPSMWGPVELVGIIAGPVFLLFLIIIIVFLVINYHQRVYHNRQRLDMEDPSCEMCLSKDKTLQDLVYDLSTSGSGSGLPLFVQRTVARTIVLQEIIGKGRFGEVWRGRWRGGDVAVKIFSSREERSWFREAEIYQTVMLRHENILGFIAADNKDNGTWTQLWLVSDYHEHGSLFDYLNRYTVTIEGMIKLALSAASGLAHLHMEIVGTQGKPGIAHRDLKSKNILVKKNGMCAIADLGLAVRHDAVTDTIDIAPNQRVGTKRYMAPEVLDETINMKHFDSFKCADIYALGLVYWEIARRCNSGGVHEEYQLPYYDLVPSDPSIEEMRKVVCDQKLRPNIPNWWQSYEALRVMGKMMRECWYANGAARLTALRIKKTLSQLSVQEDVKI
# [11] = target: T3, Activin receptor type-1B (Homo sapiens); conditions: at 10 µM
# [12] = target: T4, AMP-activated protein kinase (AMPK) alpha-1/beta-1/gamma-1 (Homo sapiens) (UniProt P54619+Q9Y478+Q13131); conditions: at 1 µM
# [13] = target: T4, AMP-activated protein kinase (AMPK) alpha-1/beta-1/gamma-1 (Homo sapiens); conditions: at 10 µM
# [14] = target: T1, AMP-activated protein kinase, AMPK (Homo sapiens); conditions: at 1 µM
# [15] = target: T5, Mitogen-activated protein kinase kinase kinase 5 (Homo sapiens) (UniProt Q99683); conditions: at 1 µM
# T5 sequence (whole entry): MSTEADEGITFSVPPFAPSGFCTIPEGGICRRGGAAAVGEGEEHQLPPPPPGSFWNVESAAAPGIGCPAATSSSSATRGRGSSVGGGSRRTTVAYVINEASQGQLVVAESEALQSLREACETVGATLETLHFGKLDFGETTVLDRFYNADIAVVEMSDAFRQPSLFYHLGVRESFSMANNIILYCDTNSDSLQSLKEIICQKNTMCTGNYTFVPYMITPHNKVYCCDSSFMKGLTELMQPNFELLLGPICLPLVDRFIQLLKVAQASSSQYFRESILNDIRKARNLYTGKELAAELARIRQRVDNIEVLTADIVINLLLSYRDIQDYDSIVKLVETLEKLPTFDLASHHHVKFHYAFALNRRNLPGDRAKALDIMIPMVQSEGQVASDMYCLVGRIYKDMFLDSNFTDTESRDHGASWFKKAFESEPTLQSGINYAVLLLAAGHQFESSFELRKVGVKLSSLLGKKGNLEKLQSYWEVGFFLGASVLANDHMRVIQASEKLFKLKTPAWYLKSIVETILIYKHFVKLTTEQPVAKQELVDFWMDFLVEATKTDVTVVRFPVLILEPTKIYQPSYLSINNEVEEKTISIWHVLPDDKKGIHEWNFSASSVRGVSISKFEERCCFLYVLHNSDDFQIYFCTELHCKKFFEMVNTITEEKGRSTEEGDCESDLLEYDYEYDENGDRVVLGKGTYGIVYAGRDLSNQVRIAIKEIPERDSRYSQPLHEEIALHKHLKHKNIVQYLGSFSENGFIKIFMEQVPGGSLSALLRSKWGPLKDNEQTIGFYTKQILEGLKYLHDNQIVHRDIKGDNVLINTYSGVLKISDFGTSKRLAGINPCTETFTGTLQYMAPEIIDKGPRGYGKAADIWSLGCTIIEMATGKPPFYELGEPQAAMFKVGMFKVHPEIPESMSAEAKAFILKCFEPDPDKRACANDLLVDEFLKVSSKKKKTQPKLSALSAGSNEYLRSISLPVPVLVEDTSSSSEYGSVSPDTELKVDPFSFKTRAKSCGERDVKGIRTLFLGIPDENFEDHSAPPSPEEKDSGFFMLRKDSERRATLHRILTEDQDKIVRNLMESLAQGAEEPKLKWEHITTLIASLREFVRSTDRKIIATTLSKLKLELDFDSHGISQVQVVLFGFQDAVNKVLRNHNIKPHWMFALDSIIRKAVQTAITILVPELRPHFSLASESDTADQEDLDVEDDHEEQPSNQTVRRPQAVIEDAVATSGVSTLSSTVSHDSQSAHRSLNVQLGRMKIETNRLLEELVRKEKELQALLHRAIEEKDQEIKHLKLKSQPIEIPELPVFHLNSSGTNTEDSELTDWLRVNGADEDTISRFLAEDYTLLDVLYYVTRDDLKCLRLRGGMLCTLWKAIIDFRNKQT
# [16] = target: Serine/threonine-protein kinase PAK 6 (Homo sapiens) (UniProt Q9NQU5); conditions: at 1 µM
# [17] = target: T2, NUAK family SNF1-like kinase 1 (Homo sapiens); conditions: at 1 µM
# [18] = target: Serine/threonine-protein kinase PAK 4 (Homo sapiens) (UniProt O96013); conditions: at 1 µM
# [19] = target: Serine/threonine-protein kinase PAK 5 (Homo sapiens) (UniProt Q9P286); conditions: at 1 µM
# Serine/threonine-protein kinase PAK 5 (Homo sapiens), sequence (Q9P286 whole entry, looked up): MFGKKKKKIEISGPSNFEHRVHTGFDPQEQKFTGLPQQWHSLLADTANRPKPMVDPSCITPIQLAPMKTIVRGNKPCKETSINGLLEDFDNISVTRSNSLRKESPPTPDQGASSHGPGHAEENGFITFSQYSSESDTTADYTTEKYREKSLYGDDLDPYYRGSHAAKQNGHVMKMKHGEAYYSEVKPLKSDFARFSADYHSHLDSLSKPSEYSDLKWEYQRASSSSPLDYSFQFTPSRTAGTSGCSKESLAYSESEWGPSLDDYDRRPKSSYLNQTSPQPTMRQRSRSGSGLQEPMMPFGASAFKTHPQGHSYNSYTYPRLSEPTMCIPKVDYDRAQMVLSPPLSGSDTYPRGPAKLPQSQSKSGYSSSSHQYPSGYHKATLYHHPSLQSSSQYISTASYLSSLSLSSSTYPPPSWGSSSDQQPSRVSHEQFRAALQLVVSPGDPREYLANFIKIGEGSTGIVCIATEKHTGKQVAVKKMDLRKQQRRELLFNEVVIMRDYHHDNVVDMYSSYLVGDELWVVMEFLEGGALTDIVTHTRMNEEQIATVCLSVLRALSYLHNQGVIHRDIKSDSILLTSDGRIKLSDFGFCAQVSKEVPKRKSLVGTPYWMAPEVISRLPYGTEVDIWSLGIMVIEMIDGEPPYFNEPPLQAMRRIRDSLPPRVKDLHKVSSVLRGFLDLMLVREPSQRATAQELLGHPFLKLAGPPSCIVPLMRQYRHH
# [20] = target: Serine/threonine-protein kinase PAK 5 (Homo sapiens) (UniProt Q9P286); conditions: at 10 µM
# PAS domain-containing serine/threonine-protein kinase (Homo sapiens), sequence (Q96RG2 whole entry, the tested form may be a part): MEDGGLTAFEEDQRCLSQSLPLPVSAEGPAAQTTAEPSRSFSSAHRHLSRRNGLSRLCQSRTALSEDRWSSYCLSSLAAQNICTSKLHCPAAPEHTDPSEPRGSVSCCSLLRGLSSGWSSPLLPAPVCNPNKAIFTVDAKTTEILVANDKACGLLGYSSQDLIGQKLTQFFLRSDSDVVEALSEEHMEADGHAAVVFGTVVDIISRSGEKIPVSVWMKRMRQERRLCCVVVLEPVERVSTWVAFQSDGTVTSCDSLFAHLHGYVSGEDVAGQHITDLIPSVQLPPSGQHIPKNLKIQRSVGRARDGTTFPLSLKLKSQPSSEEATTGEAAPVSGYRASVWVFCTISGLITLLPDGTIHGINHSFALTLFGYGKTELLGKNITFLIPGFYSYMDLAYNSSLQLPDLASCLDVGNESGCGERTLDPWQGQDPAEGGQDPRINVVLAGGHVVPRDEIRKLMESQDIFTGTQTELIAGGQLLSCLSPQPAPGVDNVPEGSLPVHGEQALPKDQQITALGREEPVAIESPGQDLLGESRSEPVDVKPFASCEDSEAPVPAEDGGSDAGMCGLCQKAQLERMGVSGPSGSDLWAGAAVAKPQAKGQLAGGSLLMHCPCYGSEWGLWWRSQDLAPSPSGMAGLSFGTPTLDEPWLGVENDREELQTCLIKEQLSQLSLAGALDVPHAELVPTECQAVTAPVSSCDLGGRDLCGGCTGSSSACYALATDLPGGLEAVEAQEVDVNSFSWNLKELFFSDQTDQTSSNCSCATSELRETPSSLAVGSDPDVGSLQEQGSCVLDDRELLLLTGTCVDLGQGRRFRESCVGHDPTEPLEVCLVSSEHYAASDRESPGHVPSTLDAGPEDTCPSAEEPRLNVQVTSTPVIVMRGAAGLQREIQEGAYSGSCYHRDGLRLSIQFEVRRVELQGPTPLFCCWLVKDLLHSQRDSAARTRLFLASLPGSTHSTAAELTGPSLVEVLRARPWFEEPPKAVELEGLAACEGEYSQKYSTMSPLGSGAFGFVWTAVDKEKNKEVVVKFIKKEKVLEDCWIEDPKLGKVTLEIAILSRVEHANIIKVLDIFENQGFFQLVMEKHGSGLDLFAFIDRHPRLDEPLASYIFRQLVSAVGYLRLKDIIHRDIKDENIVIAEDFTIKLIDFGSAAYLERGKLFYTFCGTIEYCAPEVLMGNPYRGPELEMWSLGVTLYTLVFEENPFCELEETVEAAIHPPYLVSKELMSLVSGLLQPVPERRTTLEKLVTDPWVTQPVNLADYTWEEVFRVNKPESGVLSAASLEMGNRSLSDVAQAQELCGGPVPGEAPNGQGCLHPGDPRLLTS
# Serine/threonine-protein kinase PAK 6 (Homo sapiens), sequence (Q9NQU5 whole entry, looked up, the tested form may be a part): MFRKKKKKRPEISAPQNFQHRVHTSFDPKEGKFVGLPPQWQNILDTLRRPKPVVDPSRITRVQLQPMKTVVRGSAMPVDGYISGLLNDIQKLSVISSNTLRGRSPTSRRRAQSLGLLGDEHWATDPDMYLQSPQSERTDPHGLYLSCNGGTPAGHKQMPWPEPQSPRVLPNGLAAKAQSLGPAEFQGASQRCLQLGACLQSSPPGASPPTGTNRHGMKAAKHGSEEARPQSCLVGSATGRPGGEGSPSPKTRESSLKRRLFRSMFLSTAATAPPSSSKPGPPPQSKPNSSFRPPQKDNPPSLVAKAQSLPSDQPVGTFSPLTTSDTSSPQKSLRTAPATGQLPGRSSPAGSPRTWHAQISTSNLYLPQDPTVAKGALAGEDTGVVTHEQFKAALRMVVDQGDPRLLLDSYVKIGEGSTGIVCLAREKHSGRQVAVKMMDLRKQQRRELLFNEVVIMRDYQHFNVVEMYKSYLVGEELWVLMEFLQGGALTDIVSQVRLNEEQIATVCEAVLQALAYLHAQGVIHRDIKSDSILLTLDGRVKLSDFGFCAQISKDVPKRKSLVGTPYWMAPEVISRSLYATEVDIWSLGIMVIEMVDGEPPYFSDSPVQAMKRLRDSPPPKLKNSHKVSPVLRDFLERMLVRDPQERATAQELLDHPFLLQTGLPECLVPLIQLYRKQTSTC
Structure (SMILES),residual activity [1],residual activity [2],residual activity [3],residual activity [4],residual activity [5],residual activity [6],residual activity [7],residual activity [8],residual activity [9],residual activity [10],residual activity [11],residual activity [12],residual activity [13],residual activity [14],residual activity [15],residual activity [16],residual activity [17],residual activity [18],residual activity [19],residual activity [20]
O=C1Nc2ccccc2/C1=C\c1c(Cl)[nH]c2ccccc12,85%,67%,84%,48%,81%,49%,58%,46%,–,–,–,–,–,–,–,–,–,–,–,–
O=C1NC(=O)C(c2cn(CCCn3ccnc3)c3ccccc23)=C1Nc1ccccc1,–,–,45%,11%,74%,65%,25%,38%,75%,107%,103%,74%,32%,73%,82%,–,–,–,–,–
O=C1NC(=O)C(c2cn(CCCO)c3ncccc23)=C1c1cnccn1,75%,89%,82%,71%,84%,67%,80%,50%,–,83%,–,92%,75%,94%,78%,78%,62%,–,–,–
Nc1ncnc2[nH]nc(Nc3ccc(F)cc3)c12,81%,62%,60%,17%,82%,67%,65%,90%,–,114%,77%,100%,69%,99%,–,102%,98%,111%,104%,97%
CCN1/C(=C/C(C)=O)Sc2ccc(OC)cc21,–,–,81%,64%,–,–,–,–,–,122%,–,79%,54%,–,–,–,–,–,–,80%
CSc1nc(-c2ccc(F)cc2)c(-c2ccnc(NC(C)c3ccccc3)c2)[nH]1 (configuration not stated),81%,64%,90%,50%,82%,56%,56%,60%,92%,–,–,88%,59%,80%,101%,96%,101%,–,102%,83%
CN([C@@H](Cc1ccc(OS(=O)(=O)c2cccc3cnccc23)cc1)C(=O)N1CCN(c2ccccc2)CC1)S(=O)(=O)c1cccc2cnccc12,50%,79%,100%,–,74%,57%,86%,–,–,–,86%,–,–,–,115%,84%,–,–,115%,72%
CCCCc1c(-c2ccc(O)cc2)[nH]c2nccnc12,47%,–,26%,6%,71%,37%,67%,16%,–,88%,34%,85%,71%,75%,93%,94%,12%,–,56%,36%
O=C(c1ccccc1)c1ccc(N2CCOCC2)cc1O,85%,78%,94%,72%,78%,–,81%,90%,–,123%,–,98%,72%,89%,91%,82%,–,–,92%,114%
COc1cc2c(cc1OC)-c1n[nH]c(Nc3cccc(F)c3)c1C2,99%,–,–,–,74%,–,69%,68%,–,–,–,80%,65%,–,74%,98%,–,–,–,–
CC(C)[C@H](CO)Nc1nc(Nc2cc(N)cc(Cl)c2)c2ncn(C(C)C)c2n1,5%,–,29%,9%,–,–,50%,13%,–,122%,117%,–,–,87%,–,26%,44%,–,57%,12%
Cc1cc(C)c(/C=C2\C(=O)Nc3ccccc32)[nH]1,62%,–,52%,18%,37%,13%,–,19%,69%,–,–,55%,29%,–,–,–,35%,–,–,–
O=S(=O)(c1cccc2cnccc12)N1CCCNCC1,–,–,–,–,–,74%,–,52%,101%,–,–,–,–,–,–,–,–,106%,–,–
NC(=O)c1cccc(-c2cc(Nc3ccc(OC(F)(F)F)cc3)ncn2)c1,–,–,–,86%,–,–,83%,90%,–,–,–,99%,93%,–,90%,–,–,–,92%,84%
O=S(=O)(NCCNC/C=C/c1ccc(Br)cc1)c1cccc2cnccc12,55%,81%,77%,43%,–,–,19%,11%,–,–,–,52%,15%,60%,–,–,42%,–,–,–
